Measured values: ChEMBL document CHEMBL4513216, “Probing the Open Global Health Chemical Diversity Library for Multistage-Active Starting Points for Next-Generation Antimalarials” (ACS Infect Dis, 2020)
Screen size: about 69,000 compounds; about 8,600 (12%) showed an effect of 50% or more. The list comes from a sample in which strong results are over-represented; it also holds similar structures and randomly drawn compounds.

Each molecule was assayed on Plasmodium berghei (assay: Screen against P. berghei liver stage (PbLuc), transformed with Luciferase, at 10uM). Conditions: tested at 10 uM.
Assay type: functional, HepG2

Row | Structure (SMILES) | INHIBITION [%]
1 | Cc1nccn1CC1CCCN1S(=O)(=O)Cc1cccc(F)c1 (stereo not drawn) | -7.35
2 | COCCN1CCOCC12CCN(C(=O)c1c[nH]c3ccccc13)CC2 | 57.9
3 | CCOc1nnc(CN(CC)CC(=O)NC(C)(C)C)s1 | 24.7
4 | c1cnnc(N[C@@H]2CC[C@@H]3CN(Cc4ccc5[nH]ccc5c4)C[C@@H]32)c1 | 27.2
5 | CN1CCN(C(=O)NCCc2ccc(F)cc2)[C@H]2CS(=O)(=O)C[C@H]21 | 52.2
6 | CSCCN1CCC(NC(=O)c2cccc(C3CCCNC3)c2)CC1 (stereo not drawn) | 50.8
7 | COCCCn1cnnc1CNc1cc(C)nc2ccnn12 | 27.9
8 | CC(C)N1CCC(CNC(=O)CCc2cc(F)ccc2F)C1 (stereo not drawn) | -20.3
9 | CCN(CC)C(=O)c1ccc(-c2ccsc2)nc1C | -6.53
10 | Cc1cc2ncn(C(=O)N3CCCC3)c2cc1C | 22
11 | CC(c1ccc(F)cc1)n1ccnc1-c1cc2n(n1)CCCNC2 (stereo not drawn) | 58.3
12 | CC(C)(C#N)C(=O)N1CCCC(c2cc(C(F)(F)F)[nH]n2)C1 (stereo not drawn) | 55.5
13 | C1CC(c2noc(C3CC3)n2)CN(Cc2noc(C3CC3)n2)C1 (stereo not drawn) | 17.8
14 | Cc1c(CN2CCc3nc4sccc4c(=O)n3CC2)cnn1C | -12.4
15 | CC(C)c1ncncc1C(=O)N1CCN(Cc2cscn2)CC1 | 49.3
16 | COc1ccc(-c2cc(C3CCOC3)c(C#N)c(N)n2)cn1 (stereo not drawn) | 6.69
17 | Cc1nc(C2CCN(C(=O)c3cscn3)CC2)c2sccn12 | 17.4
18 | c1cncc(-c2nnc([C@H]3CCN(CC4CCCCC4)C3)o2)c1 | 55.9
19 | CN(Cc1cccnc1)C1CC2(CCN(Cc3ccccn3)CC2)C1 | 50.9
20 | CN1CC(C(=O)NCCc2ccc3c(c2)OCCO3)CC1=O (stereo not drawn) | 27.7
21 | COc1ccc2nc(C3CC3)cc(C(=O)NCC(=O)N(C)C)c2c1 | 13.9
22 | CCN(CC1=CCN(C)CC1)C(=O)CCOC | 29.5

Row | Structure (SMILES) | INHIBITION [%]
23 | Cc1ccccc1-n1cc(CN(C)C(=O)CC2C(=O)NCCN2C)cn1 (stereo not drawn) | 42.3
24 | Cc1cnc2c(c1NCc1cccnc1)c(=O)n(C)c(=O)n2C | 71.8
25 | CNc1ccnc(NCCSc2nccn2C)n1 | 44.3
26 | COc1cccc(CN2CCN(c3noc(C(C)C)n3)CC2)c1F | -21.8
27 | COc1ccc(C)cc1CN(C)CC(=O)NC1(C)CCS(=O)(=O)C1 (stereo not drawn) | 29.7
28 | CNC(=O)[C@@H]1C[C@H]2CN(Cc3ccc(C)s3)C[C@H]2N1C(C)=O | 34.6
29 | COc1ccccc1CN(C)C(=O)CN1C(=O)OC[C@@H]1c1ccccc1 | 28.5
30 | Cc1cccc(CN2C(=O)CC[C@@H]3[C@H]2CCN3Cc2ccc(C)s2)n1 | 33.5
31 | CCNC(=O)C1CCN(c2nccc(C3CCCC3)n2)C1 (stereo not drawn) | -2.34
32 | CCc1cnc2c(c1Nc1ccncc1)c(=O)n(C)c(=O)n2C | 27.6
33 | Cc1nccc(-c2cccc(NCC(=O)N3CCCC(C)C3)c2)n1 (stereo not drawn) | 53.9
34 | CC(C)c1ccc(OCC(=O)N2CCOCC2c2ncon2)cc1 (stereo not drawn) | -50.8
35 | CC(O)CN(c1ccccc1)S(=O)(=O)c1cc(C(=O)O)cc2c1CCC2 (stereo not drawn) | 19.7
36 | CCc1nc(C2CCCN2CCCS(N)(=O)=O)no1 (stereo not drawn) | 31.9
37 | Cc1nnsc1C(=O)NCc1nn(C2CCCC2)c2c1CCCC2 | 49.4
38 | Cc1cccc(C(=O)NC(C)CN2CCCC2=O)n1 (stereo not drawn) | 4
39 | Cc1ncncc1C(=O)N1CCC(O)(CN(C)Cc2ccc(F)cc2)C1 (stereo not drawn) | 6.32
40 | CC1=N[C@@]2(CC[C@@H]3CN(CC(C)C)C[C@@H]32)C(=O)N1C | 18.5
41 | COc1ccccc1CN(C)C(=O)NCc1c(C)cc(C)[nH]c1=O | -13.3
42 | C=c1cc(C)oc1=C1NC(c2c(C)ncc3c2CCNC3)=NO1 | 49
43 | Cn1ccnc1CN1CCCCC1c1nc(-c2ccccc2)no1 (stereo not drawn) | 30.4
44 | Cc1ccsc1CN1C[C@@H]2COC[C@]2(COCC(=O)N(C)C)C1 | -4.32

Row | Structure (SMILES) | INHIBITION [%]
45 | COCC1CN(C(=O)COc2ccccc2C)Cc2ncn(C)c21 (stereo not drawn) | -9.42
46 | COC(=O)c1ccc(OC)c(OC23CCCN(CC2)C3)c1 (stereo not drawn) | -9.76
47 | Cc1ccc(C(=O)N2CCC3(CC2)CCN(CCN(C)C)C3=O)cn1 | 28.2
48 | Cc1nc(N)sc1C(=O)N1CCC(C(O)Cc2ccccc2)CC1 (stereo not drawn) | 46.7
49 | O=C(c1ccc2c(c1)[nH]c(=O)n2C1CCCC1)N1CC(O)C1 | 44.3
50 | CC(C)CC(=O)N1CC(=O)c2sc(Nc3ccc(F)cc3F)nc2C1 | 63.4
51 | Cc1nccn1CCCn1cncc1-c1ccc2c(c1)CC(C)N2C (stereo not drawn) | 62.4
52 | Cn1ccnc1CN1CCCC1Cn1cccn1 (stereo not drawn) | -14
53 | Cc1nc(NC(=O)NC(CS(C)(=O)=O)c2ccccc2)sc1C (stereo not drawn) | 35.1
54 | Cc1cn[nH]c1C1COCCN1Cc1cscn1 (stereo not drawn) | 25.85
55 | Cn1ccnc1NC[C@@H]1CCC[C@@H]2CN(Cc3nccs3)C[C@@H]21 | 29
56 | Cc1cnc(CN2CCCC2c2cnn(C)c2)cn1 (stereo not drawn) | -11.4
57 | c1cc(-c2nnn3c2COC(CNCc2nccs2)C3)ccn1 (stereo not drawn) | 32.4
58 | CC(=O)N1CCC(c2cncc(N3CCC(O)C3)n2)CC1 (stereo not drawn) | 23.9
59 | O=C(CN1CCCC1Cn1cncn1)NCCC1=CCCCC1 (stereo not drawn) | 27.6
60 | COc1ccc(OC)c(CNCc2c(C)nc3sc(C)cn23)c1 | 10.8
61 | COCCNC(=O)Cn1cc(NC(=O)c2cc(Cl)c(Cl)n2C)cn1 | 12.9
62 | CC(=O)N1CCc2ncc(CNC(=O)C3CCC3)n2CC1 | 15.4
63 | Cc1cc(CN2CCC(CNS(=O)(=O)c3ccccc3Cl)CC2)c(C)o1 | 30.7
64 | Cc1cccc(CN2C[C@@H]3CN(C(=O)c4ccco4)C[C@@H]3C2=O)n1 | 23.5
65 | O=C(C[C@@H]1COC[C@H]2CN(Cc3ccc(F)cc3)C[C@@H]12)N1CCCCO1 | -13.4
66 | COC1CN(C(=O)Nc2ccccc2)CCC(=O)N(C)c2ccccc21 (stereo not drawn) | 13.1

Row | Structure (SMILES) | INHIBITION [%]
67 | COc1cccc(CCNC(=O)c2ccc(=O)n(C)c2)c1 | 24.2
68 | c1cnc2ccc(C[C@@H]3CC[C@H](CN4CCCOCC4)O3)cc2c1 | 23.5
69 | CCOC(=O)[C@H]1[C@@H](O)C(=O)N(C)C12CCN(C(=O)CC(C)C)CC2 | 22.2
70 | Cc1c(CNCc2nn(-c3ccccc3)c3c2CCC3)cc(C#N)n1C | 63.6
71 | Cc1nn(C)c2cnn(CC(=O)NCc3ccc4c(c3)OCO4)c12 | 36.6
72 | Cn1cncc1CNC1CC2(CCN(S(C)(=O)=O)CC2)c2ccccc21 (stereo not drawn) | 23.1
73 | CN(Cc1c(F)cccc1Cl)C(=O)CN(C)C1CCc2ccccc21 (stereo not drawn) | 85.1
74 | COCCN(C(=O)c1ccccn1)c1nc2c(s1)CCc1c-2cnn1C | 59.3
75 | COC(=O)[C@H](CC(C)C)NC(=O)c1snnc1-c1ccc(OC)cc1 | 24.1
76 | CSCCC(C)(O)CNS(=O)(=O)Cc1cccc(C)c1 (stereo not drawn) | 17
77 | CCC(CO)N(C/C(C)=C/c1ccco1)Cc1ccccn1 (stereo not drawn) | 8.64
78 | COC(=O)c1cccc(C(=O)NCc2ccco2)n1 | 41.6
79 | CC(C)CC(C)N(C)C(=O)CCn1cccn1 (stereo not drawn) | 64
80 | O=C(c1cc[nH]n1)N1CC[C@@H]2CN(Cc3ccccc3)S(=O)(=O)[C@@H]2CC1 | -23.3
81 | Cc1ccnc(CC(C)N(C)c2cc(CCN)nc(C)n2)c1 (stereo not drawn) | 45.2
82 | COC(=O)CC1CN(Cc2ccn(-c3ccc(F)cc3)n2)CCO1 (stereo not drawn) | 52.2
83 | O=C(NC1CC1)C1(Cc2ccccc2-c2ccncc2)CCOCC1 | 76.1
84 | COC1CCN(C(=O)Cc2csc(-c3ccccc3)n2)CC1 | -55.9
85 | CN(C)c1cccc(C(=O)NCC2(O)CCOCC2)c1 | 58.3
86 | O=C(c1cccnc1)N1CCCC2(COCCN(c3ccccc3)C2)C1 (stereo not drawn) | 29.7
87 | CN(C)C(=O)COCc1cncc2c1CCN(C1CCOCC1)C2 | 4.68
88 | Cc1ccc(CN2CCN(Cc3ccncc3)CC2=O)cc1 | 50.3

Row | Structure (SMILES) | INHIBITION [%]
89 | O=C(NC1CC1)[C@H]1C[C@H]2OCC[C@H]2N(Cc2ccc(F)cc2)C1 | -15.3
90 | CC(C)C1=NOC2(CCN(S(C)(=O)=O)CC2)C1 | -35.4
91 | CC(C)CNC(=O)NC(=O)C(C)Nc1cccc(CN2CCOC2=O)c1 (stereo not drawn) | -34.2
92 | N#CC1(C(=O)N2CCCN(c3nccs3)CC2)CCCC1 | 7.305
93 | Cc1cnc2c(c1NCc1cccs1)c(=O)n(C)c(=O)n2C | 54.1
94 | CCc1nsc(N2CCN(C(=O)COc3ccccc3)CC2)n1 | -39.2
95 | COCc1ccc(CNC(=O)C2=NN(c3ccccc3)C(=O)CN2)cc1 | 51.6
96 | COc1ccc2c(ccn2CCC(=O)Nc2nc[nH]n2)c1 | 29.9
97 | Cc1n[nH]c(C)c1-c1c(C#N)c(N)nc2c1CCc1[nH]ccc1-2 | 39.7
98 | Cc1ncsc1CN1CCOC(C)(C(=O)N2CCOCC2)C1 (stereo not drawn) | -3.94
99 | CN1C[C@@H](O)[C@]2(CCN(C(=O)OCc3ccccc3)C2)S1(=O)=O | 1.8
100 | COc1cc(-c2cnnc(NCC3CC3)n2)cc(OC)c1OC | 31.7
101 | Cc1ccc(C(=O)N2CCN(CCCSCC#N)CC2)o1 | 0.139
102 | Cc1nn(C)cc1C(=O)N1CCCn2nc(CN3CC[C@H](F)C3)cc2C1 | 38.5
103 | c1cc(-c2ccc3nc(C4CCN(CC5CC5)CC4)nn3c2)cs1 | 23.6
104 | O=C(O)c1cc(S(=O)(=O)Nc2cc(F)cc(F)c2)cc2c1OCCO2 | 40
105 | CC(C)c1sc(Cl)nc1C(=O)N1CCN(Cc2ccccc2)CC1 | 10.9
106 | O=C(NC1CC1)[C@H]1C[C@H]2OCC[C@H]2N(Cc2cccc3ccccc23)C1 | 11.4
107 | c1ccc(N2CCOC3(CCCN(c4nncs4)C3)C2)nc1 (stereo not drawn) | 3.95
108 | Cc1cnn(-c2ccc(C(=O)N3CCCC(n4ccnc4C)C3)cc2)c1 (stereo not drawn) | 0.411
